Experimental data from publication PMC5101189.

Legend:
Assay in all cases: cross-linking mass spectrometry
Conditions in all cases: BS3, purified complex
MIS12 = MIS12 (UniProt Q9H081)
PMF1 = PMF1 (UniProt Q6P1K2)
SPC25 = SPC25 (UniProt Q9HBM1)
SPC24 = SPC24 (UniProt Q8NBT2)
NSL1 = NSL1 (UniProt Q96IY1)
DSN1 = DSN1 (UniProt Q9H410)
ZWINT = ZWINT (UniProt O95229)
ZWINT, sequence (O95229 whole entry): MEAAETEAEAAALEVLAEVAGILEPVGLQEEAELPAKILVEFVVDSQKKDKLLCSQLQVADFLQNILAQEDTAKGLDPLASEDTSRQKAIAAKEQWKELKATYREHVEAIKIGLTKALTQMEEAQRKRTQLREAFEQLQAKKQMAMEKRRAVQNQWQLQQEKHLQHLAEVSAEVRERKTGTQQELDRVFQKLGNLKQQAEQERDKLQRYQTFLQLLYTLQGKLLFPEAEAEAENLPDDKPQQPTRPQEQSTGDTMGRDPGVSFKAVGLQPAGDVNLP

NDC80, O14777, sequence (O14777 whole entry): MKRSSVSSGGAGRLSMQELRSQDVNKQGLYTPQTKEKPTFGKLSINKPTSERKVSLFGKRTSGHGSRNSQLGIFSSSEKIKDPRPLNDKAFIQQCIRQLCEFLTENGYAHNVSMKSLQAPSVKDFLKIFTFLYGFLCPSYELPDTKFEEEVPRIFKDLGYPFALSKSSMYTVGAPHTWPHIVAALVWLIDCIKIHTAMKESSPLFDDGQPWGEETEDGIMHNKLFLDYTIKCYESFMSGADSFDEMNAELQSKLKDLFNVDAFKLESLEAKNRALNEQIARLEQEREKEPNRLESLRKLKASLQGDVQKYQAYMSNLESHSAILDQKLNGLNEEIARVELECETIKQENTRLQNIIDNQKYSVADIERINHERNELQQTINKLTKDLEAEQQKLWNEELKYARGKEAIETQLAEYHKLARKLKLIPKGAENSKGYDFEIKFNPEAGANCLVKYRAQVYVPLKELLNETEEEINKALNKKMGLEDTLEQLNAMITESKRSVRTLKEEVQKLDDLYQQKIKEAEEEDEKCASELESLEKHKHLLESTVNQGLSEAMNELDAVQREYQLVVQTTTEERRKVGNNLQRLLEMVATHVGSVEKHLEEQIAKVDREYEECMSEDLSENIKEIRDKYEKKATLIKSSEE
CENPC, Q03188, sequence (Q03188 whole entry): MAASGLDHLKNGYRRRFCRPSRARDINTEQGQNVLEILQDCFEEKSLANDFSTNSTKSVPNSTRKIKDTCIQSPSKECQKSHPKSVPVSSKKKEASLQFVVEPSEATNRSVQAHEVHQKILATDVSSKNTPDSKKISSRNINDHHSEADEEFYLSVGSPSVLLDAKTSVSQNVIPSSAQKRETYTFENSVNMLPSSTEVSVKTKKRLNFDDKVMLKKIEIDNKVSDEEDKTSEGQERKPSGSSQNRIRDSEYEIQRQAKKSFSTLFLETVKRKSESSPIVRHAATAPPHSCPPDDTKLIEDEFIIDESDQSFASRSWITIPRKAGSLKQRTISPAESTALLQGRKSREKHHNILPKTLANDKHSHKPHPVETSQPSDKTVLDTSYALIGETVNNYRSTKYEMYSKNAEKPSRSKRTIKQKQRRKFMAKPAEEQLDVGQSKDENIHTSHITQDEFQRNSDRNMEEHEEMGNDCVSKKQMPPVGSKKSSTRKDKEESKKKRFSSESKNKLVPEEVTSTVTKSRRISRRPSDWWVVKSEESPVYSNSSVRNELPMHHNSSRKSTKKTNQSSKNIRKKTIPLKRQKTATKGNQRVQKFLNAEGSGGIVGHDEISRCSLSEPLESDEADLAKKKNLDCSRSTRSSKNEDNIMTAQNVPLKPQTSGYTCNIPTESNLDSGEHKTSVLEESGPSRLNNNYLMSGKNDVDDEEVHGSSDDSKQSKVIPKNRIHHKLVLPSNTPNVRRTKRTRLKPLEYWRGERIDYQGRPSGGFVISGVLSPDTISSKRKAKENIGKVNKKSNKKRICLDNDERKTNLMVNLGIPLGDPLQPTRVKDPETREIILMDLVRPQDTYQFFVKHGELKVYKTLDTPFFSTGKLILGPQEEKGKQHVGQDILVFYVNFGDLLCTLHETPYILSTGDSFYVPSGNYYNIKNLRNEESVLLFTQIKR
SPC24, sequence (Q8NBT2 whole entry): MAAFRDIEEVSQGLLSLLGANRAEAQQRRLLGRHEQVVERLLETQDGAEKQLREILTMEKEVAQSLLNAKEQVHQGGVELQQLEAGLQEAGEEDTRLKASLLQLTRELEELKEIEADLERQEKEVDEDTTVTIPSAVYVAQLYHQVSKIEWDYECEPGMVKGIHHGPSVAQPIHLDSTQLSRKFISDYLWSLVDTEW
NSL1, sequence (Q96IY1 whole entry): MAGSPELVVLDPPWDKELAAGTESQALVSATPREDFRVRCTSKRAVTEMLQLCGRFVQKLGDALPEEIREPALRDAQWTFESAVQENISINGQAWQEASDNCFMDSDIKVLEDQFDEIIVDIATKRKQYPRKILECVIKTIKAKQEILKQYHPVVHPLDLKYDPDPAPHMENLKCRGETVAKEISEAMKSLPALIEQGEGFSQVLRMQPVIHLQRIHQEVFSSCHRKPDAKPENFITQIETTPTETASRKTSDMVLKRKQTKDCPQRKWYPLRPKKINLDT
MIS12, sequence (Q9H081 whole entry): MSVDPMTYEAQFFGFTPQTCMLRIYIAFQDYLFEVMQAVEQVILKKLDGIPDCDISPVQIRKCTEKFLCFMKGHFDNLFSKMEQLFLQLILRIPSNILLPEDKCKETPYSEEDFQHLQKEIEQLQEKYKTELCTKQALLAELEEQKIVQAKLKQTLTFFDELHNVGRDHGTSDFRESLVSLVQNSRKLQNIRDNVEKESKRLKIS
PMF1, Q6P1K2, sequence (Q6P1K2 whole entry): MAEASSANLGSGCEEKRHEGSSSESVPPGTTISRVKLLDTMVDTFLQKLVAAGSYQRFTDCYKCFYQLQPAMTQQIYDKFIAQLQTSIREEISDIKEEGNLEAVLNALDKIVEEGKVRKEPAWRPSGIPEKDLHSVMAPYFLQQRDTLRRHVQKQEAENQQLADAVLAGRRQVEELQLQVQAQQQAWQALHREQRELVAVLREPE
PMF1, sequence (Q6P1K2 whole entry): as above
ZWINT, O95229, sequence (O95229 whole entry): as the sequence (O95229 whole entry) above
SPC25, sequence (Q9HBM1 whole entry): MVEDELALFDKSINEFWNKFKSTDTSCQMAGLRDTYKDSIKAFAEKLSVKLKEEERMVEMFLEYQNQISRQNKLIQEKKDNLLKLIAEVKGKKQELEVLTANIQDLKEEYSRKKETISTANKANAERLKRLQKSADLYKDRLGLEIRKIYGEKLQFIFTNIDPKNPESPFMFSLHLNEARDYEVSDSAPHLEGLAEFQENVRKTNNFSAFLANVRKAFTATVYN
DSN1, sequence (Q9H410 whole entry): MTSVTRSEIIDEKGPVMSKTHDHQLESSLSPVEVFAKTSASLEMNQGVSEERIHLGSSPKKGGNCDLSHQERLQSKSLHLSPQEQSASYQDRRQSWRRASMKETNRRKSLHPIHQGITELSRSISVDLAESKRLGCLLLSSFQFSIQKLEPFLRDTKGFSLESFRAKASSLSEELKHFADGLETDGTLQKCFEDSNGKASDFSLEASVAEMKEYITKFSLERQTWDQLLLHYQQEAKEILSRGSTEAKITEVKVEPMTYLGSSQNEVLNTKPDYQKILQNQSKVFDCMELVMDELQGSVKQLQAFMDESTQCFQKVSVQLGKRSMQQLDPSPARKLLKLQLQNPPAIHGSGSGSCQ
NSL1, Q96IY1, sequence (Q96IY1 whole entry): as the sequence (Q96IY1 whole entry) above

Question: CENPC, Q03188 was tested. Which cross-linked residues (MIS12) did it give?
Answer: The cross-linked residues was “K45 - K81”.

Question: And the cross-linked residues (PMF1)?
Answer: The cross-linked residues was “K45 - K48”.

Question: How did the cross-linked residues (SPC25) turn out when NSL1, Q96IY1 was run?
Answer: The cross-linked residues was “K275 - K203”.

Question: How did the cross-linked residues (SPC24) turn out when PMF1, Q6P1K2 was run?
Answer: Its cross-linked residues is “K79 - K98”.

Question: Which cross-linked residues (NSL1) does the source give for ZWINT, O95229 here?
Answer: The cross-linked residues was “K196 - K262”.

Question: With KNL1, Q8NG31 as the substance, how does the cross-linked residues (NSL1) read?
Answer: Its cross-linked residues is “K2247 - K268”.

Question: What does the source list for NDC80, O14777?
Answer: cross-linked residues (DSN1): K300 - K315; cross-linked residues (SPC24): K624 - K50; cross-linked residues (ZWINT): K271 - K141
